In PubChem BioAssay (NCI):
The panel holds about 83,000 compounds, 20% with a hit somewhere; the sample as a whole holds those more often.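 Compound tested at a single concentration for 48 hours in 96-well plates; a percent growth value below 10 was scored as active.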 Values without a mark were called inactive. Calls of active or inactive are those of the source.

Tests used:
Experiment in all cases: NCI-60 one-dose screen, 48 h (100 = growth as untreated, 0 = no growth, -100 = all killed)
Details in all cases: 10 µM unless noted
[1] = test system: T-47D breast
[2] = test system: BT-549 breast
[3] = test system: MDA-MB-435 melanoma
[4] = test system: SW-620 colon
[5] = test system: HCT-116 colon
[6] = test system: HCC-2998 colon
[7] = test system: KM12 colon
[8] = test system: MCF7 breast

| Compound | growth [1] | growth [2] | growth [3] | growth [4] | growth [5] | growth [6] | growth [7] | growth [8] |
| --- | --- | --- | --- | --- | --- | --- | --- | --- |
| CC(C)(C)c1ccc(O)c(-c2ccccc2)c1 | 109% | 131% | 124% | 98.9% | 102% | 103% | 104% |  |
| O=C(c1ccccc1)C(O)C(Br)(CBr)c1ccccc1 (stereo not drawn) | 98.6% | 68.4% | 67.4% |  | 57.2% | 87.1% | 80.5% | 81.5% |
| CCSc1nc2ccccc2o1 | 106% |  | 111% | 106% | 111% | 117% | 108% | 99.5% |
| CCCCCCCCc1cc(Cl)c(O)c(Cl)c1 | 101% | 116% | 102% | 117% | 103% | 112% | 101% |  |
| CCCc1cc(=O)oc2c3c(c4c(c12)OC(C)(C)CC4)OC(C)[C@H](C)[C@@H]3O (stereo partly drawn) | 67.9% | 108% | 112% | 84.3% |  | 116% | 97.8% |  |
| O=C1C(=O)c2cc([N+](=O)[O-])ccc2-c2ccccc21 | -35.6% (active) |  | -79.3% (active) | -81.1% (active) | -92.5% (active) | 65.9% | -81.7% (active) | -55.3% (active) |
| Oc1c(Cl)cc(Cl)cc1C(c1cc(Cl)cc(Cl)c1O)C(Cl)(Cl)Cl | 1.95% (active) | 7.91% (active) |  | 9.94% (active) | 0.34% (active) |  | -0.332% (active) | 4.85% (active) |
| N#CCc1cccc2ccccc12 | 105% |  | 119% | 105% | 106% | 109% | 110% | 87.4% |
| Clc1ccc(-n2ncc3c(NCCCN4CCOCC4)ncnc32)cc1 | 85.3% | 101% | 98.9% | 104% | 94.9% | 105% | 103% |  |
| CCCCCCCCCCCC1N=C(N)N=C(N)N1c1cccc(Br)c1 (stereo not drawn) | 38.4% |  | 22.4% | -93.9% (active) | -100% (active) | -87.7% (active) | -91.8% (active) | -87.8% (active) |
| N#Cc1c2ccccc2nc2ccccc12 | 101% | 114% | 103% | 98.4% | 105% |  | 108% |  |
| [Cl-].[Rh+3].c1ccc(-c2ccnc3c2ccc2c(-c4ccccc4)ccnc23)cc1.c1ccc(-c2ccnc3c2ccc2c(-c4ccccc4)ccnc23)cc1.c1ccc(-c2ccnc3c2ccc2c(-c4ccccc4)ccnc23)cc1 | 50.4% | 42.9% | 72.5% | 99.2% | 87.3% |  | 59.3% |  |
| Nc1nc(N)c2cc(Sc3cccc(C(F)(F)F)c3)ccc2n1 | 45% | 50.3% | 28.8% | 22.5% | 15% | -57.2% (active) | 24.8% |  |
| O=[N+]([O-])C=C(c1ccccc1)c1ccccc1 | 66.2% | 76.6% | 23.7% |  | 64% | 87.3% | 66.4% | 84.8% |
| N=C1C=C(N)C(=O)c2ccccc21 | -46.1% (active) | -99.1% (active) | -75.7% (active) | -85% (active) | -98.7% (active) | -99.5% (active) | -82.4% (active) |  |
| CC(CSc1n[nH]c(=S)s1)c1ccccc1 (stereo not drawn) | 110% | 112% | 109% | 112% | 105% |  | 113% |  |
| Fc1ccc(NCCS)cc1 | 103% |  | 107% | 102% | 111% | 96.7% | 98.3% | 90% |
| N#CC(I)CS(=O)(=O)c1ccccc1 (stereo not drawn) | 44.6% | 97% | 109% | 26.3% | -10.5% (active) | 107% | 96.1% |  |
| COc1cc(NC(=O)C2=C(C)NC(C)=C(C(=O)Nc3cc(OC)c(Cl)cc3OC)C2c2cccc([N+](=O)[O-])c2)c(OC)cc1Cl |  | 36.9% | 9.7% (active) | 46.4% | 23.9% | 15.6% | 18.3% | 14.5% |
| Oc1ccc(Cl)cc1Cc1cc(Cl)ccc1O |  | 37.1% | 36.7% | 26.9% | 2.45% (active) | 50.7% | 72.5% |  |
| O=[N+]([O-])c1ccc([I+]c2ccccc2)cc1 | -20% (active) |  | 20.8% | 19.5% | -31.4% (active) | 46.1% | -75.7% (active) | -29% (active) |
| O/N=C1\c2ccccc2-c2ccc(F)cc21 |  | 97.4% | 114% | 112% | 98.3% | 95.1% |  | 25.6% |
| OC(c1cc2ccc(C(F)(F)F)cc2c2cc(C(F)(F)F)ccc12)C1CCCCN1 (stereo not drawn) | -90.5% (active) |  | -100% (active) | -100% (active) | -86.5% (active) | -86.7% (active) | -97.3% (active) |  |
| CN(Cc1ccccc1)c1ccc(SC#N)cc1 |  | 43.9% | 94.7% | 85.3% | 39.5% | 89.8% | 40.4% | 76.3% |
| O=[N+]([O-])/C(=C/c1ccccc1)c1ccccc1 |  | 93% | 107% | 107% | 96.5% | 94.1% | 107% | 97.4% |
| O=C(Cc1nc2cc(Cl)c(Cl)cc2nc1CC(=O)c1ccccc1)c1ccccc1 |  | 52% | 67.4% | 92.6% | 56.8% | 92.8% | 77.3% | 9.51% (active) |
| CN(C)CC(C)(CN(C)C)C(=O)/C=C/c1c(Cl)cccc1Cl |  | 51.1% | 13.1% | 4.63% (active) | -41.2% (active) | 37.2% | -25.7% (active) | -60.9% (active) |
| Nc1nc2ncc(CNc3ccc(C(=O)NC(CCC(=O)NC(CCC(=O)NC(CCC(=O)NC(CCC(=O)NC(CCC(=O)O)C(=O)O)C(=O)O)C(=O)O)C(=O)O)C(=O)O)cc3)nc2c(=O)[nH]1 (stereo not drawn) |  | 106% | 111% | 105% | 103% | 117% | 101% | 98.7% |
